Assay outcomes deposited in PubChem BioAssay by The Scripps Research Institute Molecular Screening Center.
Compounds with a hit are over-represented: about 4.6% of the library has one in this group of screens.
Wee1 stabilizer – Wee1 degradation inhibitors, primary screen, cell-based, HeLa, Wee1K328M-luciferase, luminescence; Wee1-like protein kinase (Homo sapiens), P30291; HeLa Luc-Wee1K328M stability; 100% = proteasome inhibitor MG132 effect; reporter increase, % at 5 µM; 1.2% of 220,000 active;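 active means activation above the mean of all tested compounds plus 3 SD, set per screening run, cut at about 8.8% in these data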;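 further: cells exposed to compound for 20 h before luminescence read; 0% = DMSO alone and 100% = MG132 at 30 µM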
DAX1 inh-1 – DAX1 (NR0B1) inhibitors on StAR promoter, primary screen, cell-based, luminescence, SF-1 (NR5A1), full-length DAX-1 | HEK293T StAR-luciferase reporter, SF-1/DAX-1 repression relief | inhibition, % at 6.8 µM | 1.1% of 370,000 active;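 active means inhibition above the mean over all tested compounds plus 3 SD, cut at about 3.6% in these data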;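 further: 0% = DAX-1 cells with DMSO and 100% = cells lacking DAX-1 with DMSO; higher inhibition means more luminescence from relief of DAX-1 repression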
DAX1 inh-2 – DAX1 (NR0B1) inhibitors, primary screen, cell-based, HEK293, Gal4-DAX1, luciferase luminescence. Nuclear receptor subfamily 0 group B member 1 (Homo sapiens), P51843. HEK293 Gal4-DAX1 luciferase reporter. inhibition, % at 6.75 µM. 0.99% of 340,000 active. AID 504766, 2011;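 active means inhibition above the mean over all tested compounds plus 3 SD, cut at about 4.2% in these data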;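 further: 0% = DAX1-transfected cells with DMSO and 100% = empty-vector control cells with DMSO; inhibition shows as a rise in luminescence from relieved DAX1 repression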
Target sequence (P51843 207-470 limits assumed): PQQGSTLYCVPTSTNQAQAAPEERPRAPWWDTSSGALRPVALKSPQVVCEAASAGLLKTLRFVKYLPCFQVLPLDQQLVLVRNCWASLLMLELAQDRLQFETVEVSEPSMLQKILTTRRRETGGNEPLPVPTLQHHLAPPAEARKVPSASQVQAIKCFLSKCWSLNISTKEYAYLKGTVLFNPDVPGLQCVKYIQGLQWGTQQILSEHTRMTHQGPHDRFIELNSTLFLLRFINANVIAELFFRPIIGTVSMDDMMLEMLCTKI
ssDAF-12 act – S. stercoralis DAF-12 nuclear receptor activators, primary screen, cell-based, luminescence, HEK293, GRIP1 co-expression, lit1-tk-luc | HEK293 ssDAF-12/GRIP1 lit1-tk-luc reporter; % of 3 µM dafachronic acid response | activation, % at 6.8 µM | AID 652126, 2013 | 1% of 370,000 active;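 active means activation above the mean over all tested compounds plus 3 SD, cut at about 0.9% in these data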;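 further: 0% = DMSO-only wells and 100% = 3 µM delta7-dafachronic acid wells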
hcDAF12 agonist – H. contortus DAF-12 nuclear receptor activators, primary screen, cell-based, luminescence, HEK293, lit1-tk-luc reporter. 1.4% of 370,000 active. HEK293 hcDAF-12 lit1-tk-luc reporter; 0% DMSO, 100% Δ7-dafachronic acid. activation, % at 6.8 µM;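 active means activation above the mean of all tested compounds plus 3 SD, cut at about 5.5% in these data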;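 further: 100% = response to 3 µM Δ7-dafachronic acid high control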
hgDAF-12 ag – H. glycines DAF-12 receptor agonists, primary screen, cell-based, luminescence, HEK293, GAL4 fusion, UAS-luciferase. Nuclear hormone receptor DAF-12 (Heterodera glycines), GAL4 fusion. HEK293 GAL4-hgDAF12 UAS-luciferase reporter, agonist luminescence; normalized to butyrate control. activation, % at 6.8 µM. 1.8% of 370,000 active. AID 687014, 2013;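 active means activation above a cutoff set at the mean of all screened compounds plus 3 SD, cut at about 10% in these data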;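 further: 0% = DMSO wells and 100% = sodium butyrate wells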
* = called active by the depositor.

`Cc1occc1C(=O)N/N=C/C=C\c1ccccc1[N+](=O)[O-]` gave Wee1 stabilizer 2, DAX1 inh-1 0, ssDAF-12 act -1, hcDAF12 agonist -1 and hgDAF-12 ag 5.
For c1ccc(-c2nc(-c3ccccn3)no2)cc1 the results were Wee1 stabilizer -3, DAX1 inh-1 3, DAX1 inh-2 -4, ssDAF-12 act -1, hcDAF12 agonist 6.4* and hgDAF-12 ag 3.
For CCC(=O)Nc1ccc(NC(=O)Cc2ccccc2)cn1 the results were Wee1 stabilizer -1, DAX1 inh-1 0, DAX1 inh-2 0, ssDAF-12 act -1, hcDAF12 agonist -1 and hgDAF-12 ag 0.
`CCCOc1ccc(C(=O)NC(=S)Nc2nc3ccc(C)cc3s2)cc1` gave Wee1 stabilizer -1.
`O=C(CNc1ccc2ccccc2c1)N/N=C/c1ccc(C(=O)O)cc1` gave Wee1 stabilizer 2, DAX1 inh-1 0, DAX1 inh-2 2, ssDAF-12 act -1, hcDAF12 agonist 5 and hgDAF-12 ag 5.
Brc1cccc(/C=N\n2cnnc2)c1 was read as Wee1 stabilizer -1, DAX1 inh-1 0, DAX1 inh-2 2, ssDAF-12 act -2, hcDAF12 agonist -1 and hgDAF-12 ag 0.
CC(=O)Nc1sc(N/N=C\c2ccc(O)cc2)nc1-c1cccs1 was read as Wee1 stabilizer 1, DAX1 inh-1 1, DAX1 inh-2 1, ssDAF-12 act 1, hcDAF12 agonist 2 and hgDAF-12 ag 7.
Cc1ccc(S(=O)(=O)N2CCCC2c2cccc3[nH]cc(C)c23)cc1 (centres undefined) was read as DAX1 inh-1 -1, ssDAF-12 act -1, hcDAF12 agonist -1 and hgDAF-12 ag 1.
`CC(C)(C)OC(=O)NCCC(=O)N/N=C/c1cccc2nccnc12` gave Wee1 stabilizer 9.3*, DAX1 inh-1 0, DAX1 inh-2 -1, ssDAF-12 act -1, hcDAF12 agonist -1 and hgDAF-12 ag 2.
Screening CC(=O)Oc1ccc(C(=O)Nc2cccc(C(=O)Nc3ccccc3C(=O)O)c2)cc1 returned DAX1 inh-1 0, DAX1 inh-2 1, ssDAF-12 act -2, hcDAF12 agonist 0 and hgDAF-12 ag -2.
`O=C(CNC(=O)c1cccs1)NCC(=O)OCc1c(F)cccc1Cl` gave Wee1 stabilizer 9.0*, DAX1 inh-1 0, ssDAF-12 act -1, hcDAF12 agonist -2 and hgDAF-12 ag -6.
COc1cc(OC)cc(C(=O)Nc2ccc(N3CCOCC3)cc2N2CCOCC2)c1 was read as DAX1 inh-1 0, DAX1 inh-2 -1, ssDAF-12 act -1, hcDAF12 agonist -2 and hgDAF-12 ag -3.
For O=C(CNC(=O)c1cccs1)OCC(=O)c1ccc(Cl)cc1 the results were Wee1 stabilizer -1, DAX1 inh-1 0, DAX1 inh-2 -1, ssDAF-12 act 12*, hcDAF12 agonist -1 and hgDAF-12 ag -1.
CC(C)CC1NC(=O)N(CC(=O)Nc2ccc(OC(F)F)cc2)C1=O (centres undefined) was read as DAX1 inh-1 -1, DAX1 inh-2 -1, ssDAF-12 act -1, hcDAF12 agonist 0 and hgDAF-12 ag -3.
For COc1ccccc1N1CCN(C(=O)CCNC(=O)c2ccco2)CC1 the results were DAX1 inh-1 1, DAX1 inh-2 0, ssDAF-12 act -1, hcDAF12 agonist -1 and hgDAF-12 ag 1.
`CCCCNC(=O)C1(C)CCCCN1Cc1ccc(OCc2ccccc2)cc1` (centres undefined) gave DAX1 inh-1 -2, ssDAF-12 act -1, hcDAF12 agonist -2 and hgDAF-12 ag 1.
`CCn1cc(/C=C(\NC(=O)c2ccccc2OC)C(=O)NCCN2CCOCC2)c2ccccc21` gave DAX1 inh-1 -1, DAX1 inh-2 0, ssDAF-12 act -1, hcDAF12 agonist 1 and hgDAF-12 ag 1.
`COc1ccc(-c2nn(-c3ccccc3)cc2/C=N/n2cnnc2)cc1OC` gave Wee1 stabilizer 9.3*, DAX1 inh-1 0, DAX1 inh-2 -1, ssDAF-12 act -2, hcDAF12 agonist -2 and hgDAF-12 ag -1.
For CCCCCNC(=O)c1ccc2c(=O)n(CCOC)c(=O)[nH]c2c1 the results were Wee1 stabilizer 10.0*, DAX1 inh-1 0, DAX1 inh-2 0, ssDAF-12 act -1, hcDAF12 agonist -1 and hgDAF-12 ag 5.
`COc1cccc(-n2c(SCC(=O)NCC3CCCO3)nc3c([nH]c4ccccc43)c2=O)c1` (centres undefined) gave DAX1 inh-1 1, DAX1 inh-2 -1, ssDAF-12 act -1, hcDAF12 agonist 4 and hgDAF-12 ag -3.
For Cc1ccc(/C=N/NC(=O)c2ccco2)cc1 the results were Wee1 stabilizer 5, DAX1 inh-1 2, ssDAF-12 act -1, hcDAF12 agonist 3 and hgDAF-12 ag 12*.
For Cc1nc2oc3ccccc3c(=O)c2cc1C(=O)O the results were DAX1 inh-1 0, DAX1 inh-2 0, ssDAF-12 act -1, hcDAF12 agonist 0 and hgDAF-12 ag 0.
For CCOc1ccccc1NC(=S)N(CCC(C)C)C1CCN(C(C)=O)CC1 the results were Wee1 stabilizer 3, DAX1 inh-1 0, DAX1 inh-2 4.7*, ssDAF-12 act -1, hcDAF12 agonist 1 and hgDAF-12 ag 2.
`COCCn1c(=O)[nH]c2cc(C(=O)NCCN3CCN(c4ccccc4)CC3)ccc2c1=O` gave Wee1 stabilizer 11*, DAX1 inh-1 -1, DAX1 inh-2 0, ssDAF-12 act -1, hcDAF12 agonist 0 and hgDAF-12 ag -1.
O=C(Cn1cnc2ccccc2c1=O)N1CCN(S(=O)(=O)c2ccc(F)cc2)CC1 was read as DAX1 inh-1 3.6*, DAX1 inh-2 0, ssDAF-12 act -1, hcDAF12 agonist 1 and hgDAF-12 ag -1.
Screening Cc1ccc(OCC(=O)Nc2ccc(F)cc2)c([N+](=O)[O-])n1 returned Wee1 stabilizer -3, DAX1 inh-1 3, DAX1 inh-2 7.0*, ssDAF-12 act 0, hcDAF12 agonist 5 and hgDAF-12 ag 10.
